Data on 39 compounds can be found in PubChem BioAssay (NCATS).

Inconclusive results are not listed. Unmarked numbers belong to inactive results. Activity calls are given as the source filed them. Calls come from the whole dose curve; as a rule, active = well fitted inhibition curve with a large enough effect; inconclusive = small, poorly fitted or top-dose-only effect; inactive = flat fitted curve, though single readings scatter. Where a SMILES comes first, the peptide text is derived from it. Bridges are numbered along the chain shown (N, C = ends). [ ]: non-standard residue; d: D form. NMeY = CN[CH](Cc1ccc(O)cc1)C(=O)O
% is set by controls: 0 for no effect and ±100 for the full control effect; potency is the fitted concentration of half-maximal effect.

In the experiment the test system is HEK293. In words: Cytotoxic Profiling of Annotated Libraries Using Quantitative High-Throughput Screening (AID 1296008). Note: nearly all actives have a fitted effect of over 60% in size. To be noted: Five cell lines viability, CellTiter-Glo ATP luminescence, 48-72 h; max response: active compounds read low. In short, it runs like this:
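Compounds were pin-transferred onto cells and incubated 48 or 72 hr at 37 degree Celsius, 95% humidity. CellTiter-Glo was added, plates sat 10 min at room temperature, then ATP-coupled luminescence was imaged as the viability read-out.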
Background: ATP-based viability assays read luminescence as a measure of living cells.
In the case of `COC(=O)N1CCC(n2ncc3c(N4CCOCC4)nc(-c4ccc(NC(=O)Nc5ccc(CO)cc5)cc4)nc32)CC1`, the Potency was 0.058 µM (active).

As to `O=C(c1ccc(/C=C/c2n[nH]c3ccccc23)cc1)N1CCNCC1`, the Potency is 20.6 µM (active).

With `NC1CCC(Nc2cc(-c3cccc(NCc4cccc(F)c4)n3)c(Cl)cn2)CC1` (centres undefined), the Potency is 0.259 µM (active).

Consider `c1cn2cc(-c3ccc4cn[nH]c4c3)nc(Nc3ccc(N4CCOCC4)cc3)c2n1`, for which the Potency is 18.4 µM (active).

Regarding `C[C@@H]1N[C@H]2N(C1=O)c1ccccc1[C@@]2(O)C[C@@H]1C(=O)N[C@@H](C)c2nc3ccccc3c(=O)n21`, the max response is -21.5%.

As for `COC(=O)C1(C)c2[nH]c3ccccc3c2CCN1C(=O)CCl` (centres undefined), the Potency is 7.31 µM (active).

On to `CCC(C)C1NC(=O)C2CCCN2C(=O)C(NC(C)=O)C(C)OC(=O)C(Cc2ccc(OC)cc2)N(C)C(=O)C2CCCN2C(=O)C(C(C)C)NC1=O` (centres undefined) (Ac-TPIVP[NMeY](Me); ester 1-C; configuration not given here), for which the max response was -18.8%.

Take `O=[N+]([O-])c1cccc2[nH]c(CNc3nc(N4CCOCC4)nc4c3ncn4-c3ccsc3)nc12`: the Potency is 0.058 µM (active).

Take `CC(C)c1nc(-c2ccc(NC(=O)Nc3cccc(C(F)(F)F)c3)c3ccccc23)c2c(N)nccn12`: the Potency is 6.51 µM (active).

Consider `C[C@@H]1O[C@@H](O[C@H]2[C@H](O[C@H]3CC[C@@]4(C)C(CC[C@]5(C)C4C=C[C@]46OC[C@@]7(CCC(C)(C)C[C@H]74)[C@@H](O)C[C@]65C)[C@]3(C)CO)O[C@H](CO)[C@@H](O)[C@@H]2O[C@@H]2O[C@H](CO)[C@@H](O[C@@H]3O[C@@H](C)[C@H](O)[C@@H](O)[C@H]3O)[C@H](O)[C@H]2O)[C@H](O)[C@H](O)[C@H]1O` (some centres undefined), for which the Potency was 3.9 µM (active).

For `COC(=O)N[C@@H](C)CNc1nccc(-c2cn(C(C)C)nc2-c2cc(Cl)cc(NS(C)(=O)=O)c2F)n1`, the Potency is 11.6 µM (active).

With `C=CC(C)(C)c1[nH]c2cc3c(cc2c1CC1NC(=O)C2CCCN2C1=O)C=CC(C)(C)O3` (centres undefined), the compound was called inactive.

Consider `CC(=O)O[C@@H]1[C@H](O)[C@@H](O[C@@H]2O[C@@H](C)[C@H](O[C@@H]3OC[C@@H](O)[C@H](O[C@@H]4OC[C@@H](O)[C@H](O)[C@H]4O)[C@H]3O)[C@@H](O[C@@H]3O[C@H](CO)[C@@H](O)[C@H](O)[C@H]3O)[C@H]2O)[C@H](OC(=O)[C@]23CCC(C)(C)C[C@H]2C2=CCC4[C@@]5(C)CC[C@H](O[C@@H]6O[C@H](C(=O)O)[C@@H](O)[C@H](O[C@@H]7OC[C@@H](O)[C@H](O)[C@H]7O)[C@H]6O[C@@H]6O[C@H](CO)[C@H](O)[C@H](O)[C@H]6O)[C@@](C)(C=O)C5CC[C@@]4(C)[C@]2(C)CC3)O[C@@H]1C` (some centres undefined), for which the max response was -5.31%.

Turning to `Cc1cccc(C)c1OCc1cc(C(=O)N2CCC(c3ccncc3)CC2)no1`, the Potency is 6.51 µM (active).

For `COc1ccc(C[C@H](N)C(=O)N[C@@H]2[C@H](O)[C@H](n3cnc4c(N(C)C)ncnc43)O[C@@H]2CO)cc1`, the Potency was 1.16 µM (active).

Consider `C[C@@H]1C(=O)O[C@H](C)[C@H]1CC(=O)[C@](C)(O)[C@H]1CC[C@@]2(O)C3=CC(=O)[C@@H]4C[C@@H](O)[C@@H](O)C[C@]4(C)C3CC[C@]12C` (some centres undefined), for which the max response was -19.4%.

For `Cc1cccc(/C=N/Nc2cc(N3CCOCC3)n3nc(-c4ccncc4)cc3n2)c1`, the Potency is 5.8 µM (active).

For `CCC(C)/C=C(C)/C=C/c1cc2c(cn1)C(=O)C(C)(OC(C)=O)C(O)=C2Cl` (centres undefined), the max response is -0.415%.

In the case of `NCc1ccc(Nc2ncc(F)c(Nc3ccccc3)n2)cc1`, the Potency is 20.6 µM (active).

In the case of `CN1CCC(Nc2nc(Nc3ccc(Oc4ccccc4)cc3)c3c(=O)[nH]cc(Br)c3n2)CC1`, the Potency is 2.31 µM (active).

`Nc1nc2c(c(N3CCNCC3)n1)CCC1=C2[C@@H]2CCCC[C@@H]2O1`: the Potency was 18.4 µM (active).

As for `CC(=O)N1CCN(C(=O)Cc2ccc(Nc3ncc(F)c(Nc4ccc(C(=O)Nc5ccccc5Cl)cc4)n3)cc2)CC1`, the Potency is 6.51 µM (active).

In the case of `CC(=O)OC1CC2C3(C)CCC(OC(=O)CC(=O)O)C(C)(C)C3CCC2(C)C2(C)CCC(C3(C)CCC(=O)O3)C12` (centres undefined), the compound was classed as inactive.

For the compound `C/C=C/C=C/C=C/C(=O)OC1C=C(C=O)C(O)(C(=O)O)C2(C)CCCC(C)(C)C12` (centres undefined), the max response was 1.26%.

Turning to `Cc1ccccc1-n1c([C@H](C)Nc2nc(N)nc3nc[nH]c23)nc2cccc(C)c2c1=O`, the Potency is 16.4 µM (active).

As for `C[C@@H]1O[C@@H](O[C@H]2[C@H](OC(=O)[C@]34CCC(C)(C)C[C@H]3C3=CCC5[C@@]6(C)C[C@H](O)[C@H](O[C@@H]7O[C@H](CO)[C@@H](O)[C@H](O)[C@H]7O)[C@@](C)(CO)C6[C@H](O)C[C@@]5(C)[C@]3(C)CC4)OC[C@H](O)[C@@H]2O)[C@H](O)[C@H](O)[C@H]1O[C@@H]1OC[C@@H](O)[C@H](O[C@@H]2OC[C@](O)(CO)[C@H]2O)[C@H]1O` (some centres undefined), the max response was -1.81%.

With `CCOc1cc(CC(=O)NC(CC(C)C)c2ccccc2N2CCCCC2)ccc1C(=O)O` (centres undefined), the max response is -4.19%.

`COC(=O)C1=CO[C@@H](O[C@@H]2O[C@H](CO)[C@@H](O)[C@H](O)[C@H]2O)[C@H]2[C@@H]1C=C[C@@]21C=C([C@H](C)O)C(=O)O1`: the max response is -5.88%.

For `Cc1ccc(N)cc1O`, the Potency is 43.3 µM (active).

As for `CO[C@H]1C[C@@H]2CC[C@@H](C)[C@@](O)(O2)C(=O)C(=O)N2CCCC[C@H]2C(=O)O[C@H]([C@H](C)C[C@H]2CC[C@@H](OP(C)(C)=O)[C@H](OC)C2)CC(=O)[C@H](C)/C=C(\C)[C@@H](O)[C@@H](OC)C(=O)[C@H](C)C[C@H](C)/C=C/C=C/C=C/1C`, the Potency was 0.0064 µM (active).

For the compound `CC(Oc1cc(-n2cnc3ccc(CN4CCN(C)CC4)cc32)sc1C(N)=O)c1ccccc1C(F)(F)F` (centres undefined), the Potency was 1.3 µM (active).

In the case of `C=C(C(=O)O)C1CCC2(C)CCCC(C)(O)C2C1` (centres undefined), the max response is -4.4%.

For the compound `C=C[C@H]1[C@H](O[C@@H]2O[C@H](CO)[C@@H](O)[C@H](O)[C@H]2O)OC=C(C(=O)OC)[C@H]1CCOC(=O)c1cc(O)c(O)c(O)c1`, the max response was 0.889%.

For `C=C1C(=O)O[C@H]2C1[C@H](OC(=O)/C(=C/CO)COC(=O)/C(C)=C/CO)CC(=C)[C@@H]1CC(=O)[C@@H](C)[C@@H]12` (some centres undefined), the Potency was 11.2 µM (active).

For `Oc1ccc(CNc2ccccc2F)c2cccnc12`, the Potency was 18.4 µM (active).

On to `O=C(O)/C=C/c1ccc(-c2ccc(O)c(C34CC5CC(CC(C5)C3)C4)c2)cc1`, for which the Potency was 0.731 µM (active).

For the compound `Cc1cc(N(C)C)ccc1-c1nc2ccc(-c3nc4ccc(N5CCN(C)CC5)cc4[nH]3)cc2[nH]1`, the Potency was 8.2 µM (active).

Take `Cn1nnc(-c2ccc(-c3ccc(N4C[C@H](COP(=O)(O)O)OC4=O)cc3F)cn2)n1`: the Potency is 0.58 µM (active).

Take `CC(C)[N+]1(C)C2CCC1CC(OC(=O)C(CO)c1ccccc1)C2` (centres undefined): the max response is -4.72%.
